Assay results reported in ChEMBL document CHEMBL3988442, “University of Dundee, Small-Polar-MMV Screening Library” (2021).
Screen size: about 69,000 compounds; about 950 (1.4%) showed an effect of 50% or more. The list comes from a sample in which strong results are over-represented; it also holds similar structures and randomly drawn compounds.

test system: Mycobacterium tuberculosis; experiment: Cornell M. t heat shock assay; format: functional, organism-based; set-up: dose or concentration left out as unconfirmed; note: in the data most compounds retested in dose-response had high values

Compound | Percent Effect
Cc1cnc(CN2CCN(c3ccc4nncn4n3)C(C)C2)cn1 (configuration not stated) | -3.544%
COc1ccccc1CN1CC(O)CN(C(=O)OCC(C)C)CC1=O (configuration not stated) | 1.526%
COc1nc2c(cc1C(=O)N(C)Cc1[nH]nc3c1CCC3)CCC2 | 0.3103%
Cc1nnc(N2CCCC3(CN(Cc4cnn(C)c4)CCO3)C2)o1.O=C(O)C(F)(F)F.O=C(O)C(F)(F)F (configuration not stated) | -20.31%
CC(=O)N1N=C(c2ccccc2)OC1C(=O)NCCc1ccc(O)cc1 (configuration not stated) | 53.53%
CCc1ccc(C(=O)N2CCN(CC(C)O)CC2)o1 (configuration not stated) | 14.22%
Fc1ccc(CNCCn2cccn2)cc1F | -1.295%
O=C(O)C(F)(F)F.O=C(O)C(F)(F)F.c1cc(CO[C@H]2CC[C@H]3[C@H]2OCCN3Cc2nccs2)ccn1 | -1.961%
Cc1cc2n(n1)CCN(c1nc(N(C)C)nc3c1CCNC3)C2 | 7.698%
Cc1ccc(C(=O)N2CCN3C[C@H](Oc4cccnc4)C[C@H]3C2)cn1.O=C(O)C(F)(F)F.O=C(O)C(F)(F)F.O=C(O)C(F)(F)F | -27.6%
Cc1cnn(CC2CCCN2Cc2nnc(C3CC3)n2C)c1 (configuration not stated) | 10.04%
CC(c1cccc(-c2nccn2CCc2ccccn2)c1)N(C)C (configuration not stated) | -27.93%
Cc1cc(C)c2[nH]c(C)c(CC(=O)N(C)CCN(C)C)c2c1.O=C(O)CC(O)(CC(=O)O)C(=O)O | -5.156%
O=C(O)C(F)(F)F.O=C(O)C(F)(F)F.O=C(c1ccncc1)N1CC[C@@H]2CN(C3CCOCC3)CCO[C@@H]2C1 | 7.278%
C=Cc1ccc(CN2C(=O)C3(CCNCC3)Nc3ccccc32)cc1 | 97.35%
CC(CNCc1ccc(F)cc1)Oc1ccccn1.Cl (configuration not stated) | 4.534%
c1ccc(-c2nnc(CN3C[C@@H]4CC[C@H](C3)N(CC3CCC3)C4)o2)cc1 | 64.4%
CC/N=c1\nc(NCC)nc2n1C(O)(Nc1cccc(C)c1C)CS2 (configuration not stated) | 59.58%
CCS(=O)(=O)Nc1cnn(Cc2cccc(Cl)c2)c1 | 69.75%
CN(CC1CCCO1)c1nc(-c2cccnc2)nc2c1CCNCC2 (configuration not stated) | -30.46%
CCOC1COC2(CCN(Cc3cccnc3OC)CC2)C1.O=C(O)C(F)(F)F.O=C(O)C(F)(F)F (configuration not stated) | 16.61%
Cl.O=C(NCc1cccc(Cl)c1)C1=NOC2(CCNC2)C1 (configuration not stated) | -31.4%
COc1ccccc1[C@@H]1CN(Cc2ccncc2)C[C@H]1C(=O)O | 45.83%
CC(C)Cc1cc(C(=O)NCC2CCCN(Cc3ccco3)C2)on1 (configuration not stated) | 16.01%
Cn1ccnc1-c1noc(NCc2ccccc2)n1 | -11.975%

Compound | Percent Effect
O=C(Cc1cnc(-c2c(Cl)cccc2Cl)s1)N1CCOCC1 | -11.24%
CSc1ccc(C(=O)N2CC(=O)N(Cc3cccs3)CC(O)C2)cc1 (configuration not stated) | 29.81%
CO[C@H]1COCCN(Cc2c[nH]c3ccccc23)C1 | 82.59%
COCC(O)CN1CC(C)(C)CN(C(=O)CCc2ccccc2)CC1=O (configuration not stated) | 27.88%
CCCc1cc(=O)[nH]c(-n2nc(C3CC3)cc2N)n1 | 101.7%
CC(C)CN1C(=O)C2(CCN(Cc3cccs3)C2)c2ccccc21.O=C(O)C(F)(F)F (configuration not stated) | 9.511%
CC(=O)N1[C@H](Cn2cncn2)C[C@@H]2CN(S(C)(=O)=O)CC[C@@H]21 | -11.62%
CC(C)CCc1nc(CNCC2CCCN2c2cccnn2)cs1 (configuration not stated) | 75.49%
COc1ccc(C(C)=O)cc1CN1CCn2cccc2C1C (configuration not stated) | 9.9%
Cc1ncc(CN2CCC(c3nc4cc(Cl)ccc4o3)CC2)s1 | -15.08%
CN(C)[C@@H]1CN(C(=O)Cc2cccc(F)c2)[C@@H]2CCCO[C@H]12.O=C(O)C(F)(F)F | -1.237%
O=C(c1cocn1)N1C[C@@H]2COC[C@]2(COc2cccnc2)C1 | 75.2%
CC(C)NC(=O)C1(CC2CC(c3ccc(F)cc3)=NO2)CCNCC1.O=C(O)CC(O)(CC(=O)O)C(=O)O (configuration not stated) | -19.28%
COCCn1cc(C(=O)N2CCCC2c2cc(C)on2)c2ccccc21 (configuration not stated) | -20.39%
COc1cc(CNC(C)Cn2cccn2)cc(OC)c1 (configuration not stated) | -10.57%
COCC(=O)N1CCN(Cn2nc(C)c(Br)c2C)CC1 | -1.426%
O=C(NCCc1c[nH]c2ccccc12)C1CCC(Cn2cnnn2)CC1 (configuration not stated) | 2.28%
CCOCC1c2c(ncn2C)CCN1C(=O)c1cnc(C)cn1.O=C(O)C(F)(F)F (configuration not stated) | 18.53%
CN(C)C(=O)c1cn2cc(-c3ccccc3Cl)n(CC3CC3)c(=O)c2n1 | 22.72%
COc1cc(C(=O)NS(=O)(=O)c2cccc(C#N)c2)cc(OC)c1Br | -8.929%
CC(C)N(Cc1ccccn1)Cc1nc2c(cnn2C)c(=O)[nH]1 | 66.99%
CN(C)CCOCC1CN(Cc2cccc(F)c2)Cc2nccn2C1.O=C(O)C(F)(F)F.O=C(O)C(F)(F)F (configuration not stated) | -23.51%
CC(=O)N1C[C@@H]2CC[C@H](C1)N(C(=O)CCc1n[nH]c3c1CCCC3)C2 | -1.596%
CCOc1cccc2c1OCC(=O)N(c1ccc3c(c1)OCCO3)C2 | 11.44%
Cc1ccc(N2C[C@@H]3OCCN(CC4CC4)[C@@H]3C2)nn1.O=C(O)C(F)(F)F | 21.44%

Compound | Percent Effect
COc1ccc(C2CCCN2S(=O)(=O)N(C)C)cc1 (configuration not stated) | -0.3722%
CS(=O)(=O)N1CCc2ccc(=O)n(CCN3CCCC3)c2CC1.O=C(O)C(F)(F)F | 21.99%
CCCc1nnc(N[C@H](C)c2ccc(OC)cc2)o1 | 32.03%
c1cc(-c2nc3c(c(NCCn4ccnn4)n2)CCNCC3)ccn1 | -28.7%
CCCc1nn(Cc2ccc(Br)s2)c(=O)o1 | 31%
COc1ccc2[nH]cc(C(=O)CNc3nccs3)c2c1.I | 0.8623%
CC(C)(C)[S+]([O-])CCNC(=O)c1csc(NC2CC2)n1 (configuration not stated) | -16.11%
CCOCCCn1c(NC(=O)c2cc(C)on2)nc2ccccc21 | 59.74%
CCn1nc(C)c2nc(C)nc(NC3CCCC3)c21 | 69.93%
Cn1cc(CN2C[C@H]3CCC[C@@]3(COc3ccccn3)C2)cn1.O=C(O)C(F)(F)F.O=C(O)C(F)(F)F | -2.585%
CN(C)C[C@]12COC[C@H]1CN(C(=O)CCc1ccccc1)C2.O=C(O)C(F)(F)F | -31.23%
O=C(O)C(F)(F)F.O=C1COC2(CCN(c3ncccn3)CC2)CN1 | -4.23%
CCc1nc(CN2CCCC(N(C)CCc3cccs3)C2)no1 (configuration not stated) | 22.05%
Cc1ccsc1C(=O)N1CC[C@@H](N(C)C)[C@@H]1Cc1cnn(C)c1.O=C(O)C(F)(F)F | -5.648%
Cc1nnc(NCc2ccccc2Cl)c(C#N)c1C | 29.74%
CS(=O)(=O)NC[C@H]1OC[C@@H]2CCN(CCc3ccccc3)C[C@@H]21.O=C(O)C(F)(F)F | -13.26%
O=c1[nH]c(CCN2CCCC2Cn2cccn2)nc2ccccc12 (configuration not stated) | 50.72%
O=C(CC1CC1)N1C[C@@H]2CCN(c3cnccn3)C[C@@H]2C1.O=C(O)C(F)(F)F | -16.38%
c1[nH]c(CC2CCCC2)nc1CN1CCCC2(CCOC2)C1 (configuration not stated) | -0.6443%
c1cnnc(NCC2CN(CCN3CCCCC3)CCO2)c1 (configuration not stated) | 4.077%
Cl.O=C1N(Cc2cccc(Cl)c2)CCC12CCCNC2 (configuration not stated) | -6.247%
Oc1cc(C2CCCCN2Cc2cccs2)nc(-c2ccccn2)n1 (configuration not stated) | 103.7%
O=C(O)C(F)(F)F.O=C(O)C(F)(F)F.c1cc(CO[C@@H]2CN(Cc3ccoc3)[C@@H]3CCCO[C@@H]32)ccn1 | 21.84%
O=C(CN1CCCC1Cn1cncn1)Nc1nccs1 (configuration not stated) | 4.576%
C1CC(CN2C[C@H]3CC[C@@H]2CN(Cc2noc(C4CCCC4)n2)C3)C1 | 69.475%

Compound | Percent Effect
CCc1ccccc1-n1cc(O)c(C(=O)N2CCCCC2)n1 | 56%
CN(C)C(=O)N1C[C@@H]2CC[C@H](C1)N(Cc1nnc(C3CC3)o1)C2 | 104.3%
O=C(NCc1ccco1)c1cc(N2CC[C@@H](O)C2)ccn1 | 1.104%
CN(C)CC(=O)N1CCC2(CCc3cc(-c4cccnc4)ccc32)CC1.O=C(O)C(F)(F)F.O=C(O)C(F)(F)F | 53.15%
Cc1cnc(CN2CCCCC2c2nc(-c3ccccc3)no2)cn1 (configuration not stated) | 5.875%
CSc1ccc(C(=O)N2CC(=O)N(Cc3ccccc3)CC(O)C2)cc1 (configuration not stated) | 28.35%
CC(C)CC(=O)N1CC(=O)N(Cc2ccco2)CC(O)C1 (configuration not stated) | 14.12%
O=C(NC[C@]12COC[C@H]1CN(Cc1ccco1)C2)c1ccccc1.O=C(O)C(F)(F)F | -18.08%
COc1cccc(CN2CCCC2c2cncc(Nc3nncs3)n2)c1 (configuration not stated) | 104.6%
Fc1cnc(N2CCCC3(CN(Cc4ccncc4)CCO3)C2)nc1.O=C(O)C(F)(F)F.O=C(O)C(F)(F)F (configuration not stated) | 10.78%
CCOCCNc1nc(C2CCCC2)nc2c1cnn2C | 10.38%
CC(C)NC(=O)CN1CCC(c2cccc(F)c2)C1 (configuration not stated) | -24.09%
Cc1ccc(-c2cn[nH]c2C2CCCN(c3ccnc(C)n3)C2)cc1 (configuration not stated) | 19.62%
O=C(C1CCCc2[nH]ncc21)N1CCCC2(C1)OCCO2 (configuration not stated) | 10.11%
CCc1cc(NCCc2cccnc2)n2nc(C)c(C)c2n1 | 66.22%
CCC(CN1CCCC1)n1cncc1-c1cnn(-c2ccccc2)c1.Cl (configuration not stated) | -7.106%
O=C(O)C(F)(F)F.O=C(O)C(F)(F)F.O=C(O)C(F)(F)F.O=C1C[C@H]2[C@@H](CCN2Cc2ccccn2)N1CCN1CCOCC1 | -15.17%
CNC(=O)C1Cn2ccnc2C2(CCN(Cc3cccs3)CC2)O1.O=C(O)C(F)(F)F.O=C(O)C(F)(F)F (configuration not stated) | -16.91%
Cc1ncc(CN2CCc3c(nc(-c4ccccn4)[nH]c3=O)C2)n1C | 8.847%
Cc1ccc2c(n1)N(CCn1cccn1)CCN(C1CCOCC1)C2.O=C(O)C(F)(F)F.O=C(O)C(F)(F)F | -10.35%
CN1CCC(N2Cc3nc(N)ncc3C2=O)CC1 | -6.315%
COCCN1CCN(CCCS(C)(=O)=O)CC1C (configuration not stated) | -16.37%
